Consider 13 sequences from publication PMC8384837, “Expanding the binding specificity for RNA recognition by a PUF domain”.

Test in all cases: yeast three-hybrid, YBZ-1, SC-Leu-His + 0.5 mM 3-AT, 4 days
Holding throughout (conditions): tags: N-Gal4 AD-HA kept; label: inside an RPR1-promoter hybrid RNA with tandem MS2 sites; ssRNA

The target of one test is PUM1 PUF domain R7-GND (Homo sapiens, UniProt Q14671 828-1176, S1079G;E1083D). The method, boiled down:
(§1)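 The interaction score is the logarithmic change in variant frequency from input to selection. It uses log2, with a pseudocount of 1 for absent variants, and frequencies came from PCR-amplified, Illumina-sequenced repeat regions. The libraries were Pumilio-1 PUF domains randomized at the three base-contacting residues per repeat, co-expressed with matching RNA elements in strain YBZ-1 (LexA–MS2 coat fusion, HIS3 reporter). Plating lasted four days on SC-Leu (input) or SC-Leu-His + 0.5 mM 3-AT (selection).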

Another test addresses PUM1 PUF domain R7-RSL (Homo sapiens, UniProt Q14671 828-1176, S1079R;N1080S;E1083L). The method, boiled down:
as §1

A further test deals with PUM1 PUF domain R5-GRK (Homo sapiens, UniProt Q14671 828-1176, C1007G;Q1011K). The method, boiled down:
as §1

For the next test, the target named is PUM1 PUF domain R1-SGE (Homo sapiens, UniProt Q14671 828-1176, R864G;Q867E). The method, boiled down:
as §1

Another test has as its target PUM1 PUF domain R5-RYI (Homo sapiens, UniProt Q14671 828-1176, C1007R;R1008Y;Q1011I). The procedure, abridged: as §1
For another test, the target named is PUM1 PUF domain R5-RGT (Homo sapiens, UniProt Q14671 828-1176, C1007R;R1008G;Q1011T). The procedure, abridged:
as §1

In a further test the target is PUM1 PUF domain R1-KTE (Homo sapiens, UniProt Q14671 828-1176, S863K;R864T;Q867E). The method, boiled down:
as §1

For the next test, the target named is PUM1 PUF domain R8-RYF (Homo sapiens, UniProt Q14671 828-1176, N1122R;Q1126F). The procedure, abridged:
as §1

The target in another test is PUM1 PUF domain R8-RFE (Homo sapiens, UniProt Q14671 828-1176, N1122R;Y1123F;Q1126E). The procedure, abridged: as §1
A further test has as its target PUM1 PUF domain R8-NWE (Homo sapiens, UniProt Q14671 828-1176, Y1123W;Q1126E). The method, boiled down:
as §1

The next test addresses PUM1 PUF domain R4-KGY (Homo sapiens, UniProt Q14671 828-1176, N971K;H972G;Q975Y). The method, boiled down:
as §1

The target in a further test is PUM1 PUF domain R4-WGA (Homo sapiens, UniProt Q14671 828-1176, N971W;H972G;Q975A). The method, boiled down:
as §1

The next test has as its target PUM1 PUF domain R4-VRT (Homo sapiens, UniProt Q14671 828-1176, N971V;H972R;Q975T). The method, boiled down: as §1
The next test concerns the target PUM1 PUF domain R3-VRV (Homo sapiens, UniProt Q14671 828-1176, C935V;Q939V). The procedure, abridged: as §1
For another test, the target named is PUM1 PUF domain R3-YYA (Homo sapiens, UniProt Q14671 828-1176, C935Y;R936Y;Q939A). The method, boiled down: as §1
The next test deals with PUM1 PUF domain R3-RAQ (Homo sapiens, UniProt Q14671 828-1176, C935R;R936A). The method, boiled down:
as §1

In the next test the target is PUM1 PUF domain R3-WAR (Homo sapiens, UniProt Q14671 828-1176, C935W;R936A;Q939R). The procedure, abridged:
as §1

In a further test the target is PUM1 PUF domain R3-LSN (Homo sapiens, UniProt Q14671 828-1176, C935L;R936S;Q939N). The method, boiled down: as §1
For a further test, the target named is PUM1 PUF domain R4-SQR (Homo sapiens, UniProt Q14671 828-1176, N971S;H972Q;Q975R). The method, boiled down: as §1
Another test deals with PUM1 PUF domain R3-YCD (Homo sapiens, UniProt Q14671 828-1176, C935Y;R936C;Q939D). The method, boiled down: as §1
PUM1 PUF domain R3-YCD, sequence (Q14671 828-1176 C935Y/R936C/Q939D): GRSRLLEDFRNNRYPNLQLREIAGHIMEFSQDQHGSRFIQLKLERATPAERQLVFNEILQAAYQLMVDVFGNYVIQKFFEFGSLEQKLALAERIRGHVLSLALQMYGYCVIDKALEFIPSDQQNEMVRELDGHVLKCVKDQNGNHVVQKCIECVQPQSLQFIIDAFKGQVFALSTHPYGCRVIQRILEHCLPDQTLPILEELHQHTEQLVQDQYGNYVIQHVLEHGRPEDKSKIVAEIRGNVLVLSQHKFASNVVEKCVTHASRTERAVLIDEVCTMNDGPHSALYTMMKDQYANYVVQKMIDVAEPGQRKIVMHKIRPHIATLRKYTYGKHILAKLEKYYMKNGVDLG

PUM1 PUF domain R5-GRK, sequence (Q14671 828-1176 C1007G/Q1011K): as the sequence (Q14671 828-1176 C935Y/R936C/Q939D) above, with Y108C, C109R, D112Q, C180G, Q184K counted along it
PUM1 PUF domain R1-SGE, sequence (Q14671 828-1176 R864G/Q867E): as the sequence (Q14671 828-1176 C935Y/R936C/Q939D) above, with R37G, Q40E, Y108C, C109R, D112Q counted along it
PUM1 PUF domain R3-LSN, sequence (Q14671 828-1176 C935L/R936S/Q939N): as the sequence (Q14671 828-1176 C935Y/R936C/Q939D) above, with Y108L, C109S, D112N counted along it
PUM1 PUF domain R3-WAR, sequence (Q14671 828-1176 C935W/R936A/Q939R): as the sequence (Q14671 828-1176 C935Y/R936C/Q939D) above, with Y108W, C109A, D112R counted along it
PUM1 PUF domain R8-RFE, sequence (Q14671 828-1176 N1122R/Y1123F/Q1126E): as the sequence (Q14671 828-1176 C935Y/R936C/Q939D) above, with Y108C, C109R, D112Q, N295R, Y296F, Q299E counted along it
PUM1 PUF domain R4-WGA, sequence (Q14671 828-1176 N971W/H972G/Q975A): as the sequence (Q14671 828-1176 C935Y/R936C/Q939D) above, with Y108C, C109R, D112Q, N144W, H145G, Q148A counted along it
PUM1 PUF domain R7-RSL, sequence (Q14671 828-1176 S1079R/N1080S/E1083L): as the sequence (Q14671 828-1176 C935Y/R936C/Q939D) above, with Y108C, C109R, D112Q, S252R, N253S, E256L counted along it
PUM1 PUF domain R8-NWE, sequence (Q14671 828-1176 Y1123W/Q1126E): as the sequence (Q14671 828-1176 C935Y/R936C/Q939D) above, with Y108C, C109R, D112Q, Y296W, Q299E counted along it
PUM1 PUF domain R4-KGY, sequence (Q14671 828-1176 N971K/H972G/Q975Y): as the sequence (Q14671 828-1176 C935Y/R936C/Q939D) above, with Y108C, C109R, D112Q, N144K, H145G, Q148Y counted along it
PUM1 PUF domain R3-RAQ, sequence (Q14671 828-1176 C935R/R936A): as the sequence (Q14671 828-1176 C935Y/R936C/Q939D) above, with Y108R, C109A, D112Q counted along it
PUM1 PUF domain R8-RYF, sequence (Q14671 828-1176 N1122R/Q1126F): as the sequence (Q14671 828-1176 C935Y/R936C/Q939D) above, with Y108C, C109R, D112Q, N295R, Q299F counted along it
PUM1 PUF domain R4-VRT, sequence (Q14671 828-1176 N971V/H972R/Q975T): as the sequence (Q14671 828-1176 C935Y/R936C/Q939D) above, with Y108C, C109R, D112Q, N144V, H145R, Q148T counted along it
PUM1 PUF domain R4-SQR, sequence (Q14671 828-1176 N971S/H972Q/Q975R): as the sequence (Q14671 828-1176 C935Y/R936C/Q939D) above, with Y108C, C109R, D112Q, N144S, H145Q, Q148R counted along it
PUM1 PUF domain R3-YYA, sequence (Q14671 828-1176 C935Y/R936Y/Q939A): as the sequence (Q14671 828-1176 C935Y/R936C/Q939D) above, with C109Y, D112A counted along it
PUM1 PUF domain R5-RYI, sequence (Q14671 828-1176 C1007R/R1008Y/Q1011I): as the sequence (Q14671 828-1176 C935Y/R936C/Q939D) above, with Y108C, C109R, D112Q, C180R, R181Y, Q184I counted along it
PUM1 PUF domain R1-KTE, sequence (Q14671 828-1176 S863K/R864T/Q867E): as the sequence (Q14671 828-1176 C935Y/R936C/Q939D) above, with S36K, R37T, Q40E, Y108C, C109R, D112Q counted along it
PUM1 PUF domain R7-GND, sequence (Q14671 828-1176 S1079G/E1083D): as the sequence (Q14671 828-1176 C935Y/R936C/Q939D) above, with Y108C, C109R, D112Q, S252G, E256D counted along it
PUM1 PUF domain R3-VRV, sequence (Q14671 828-1176 C935V/Q939V): as the sequence (Q14671 828-1176 C935Y/R936C/Q939D) above, with Y108V, C109R, D112V counted along it
PUM1 PUF domain R5-RGT, sequence (Q14671 828-1176 C1007R/R1008G/Q1011T): as the sequence (Q14671 828-1176 C935Y/R936C/Q939D) above, with Y108C, C109R, D112Q, C180R, R181G, Q184T counted along it

On to “GGCUAGAACUAGUGGAUCCCCCGGCGCCCGGCGGCUCGAGCCCGGGUAAGUUUAAAUAGUCUGCAUGCCGCCGGGCGCCAUGCCUGCAGGUCGACUCUAGAAAACAUG”, for which the binding signal with PUM1 PUF domain R7-GND was 3.28 log2 enrichment (interaction score); in the test with PUM1 PUF domain R7-RSL it was 3.53 log2 enrichment (interaction score).
In the case of “GGCUAGAACUAGUGGAUCCCCCGGCGCCCGGCGGCUCGAGCCCGGGUAAGUGUGAAUAGUCUGCAUGCCGCCGGGCGCCAUGCCUGCAGGUCGACUCUAGAAAACAUG”, the binding signal with PUM1 PUF domain R5-GRK was 1.55 log2 enrichment (interaction score).
The same measure, in the same setting: the result for “GGCUAGAACUAGUGGAUCCCCCGGCGCCCGGCGGCUCGAGCCCGGGUAAGUGUUAAUAGUCUGCAUGCCGCCGGGCGCCAUGCCUGCAGGUCGACUCUAGAAAACAUG” reads 4.85 log2 enrichment (interaction score).
As for “GGCUAGAACUAGUGGAUCCCCCGGCGCCCGGCGGCUCGAGCCCGGGUAAGUGUAAAUGGUCUGCAUGCCGCCGGGCGCCAUGCCUGCAGGUCGACUCUAGAAAACAUG”, the binding signal in the test with PUM1 PUF domain R1-SGE is 5.2 log2 enrichment (interaction score).
As for “GGCUAGAACUAGUGGAUCCCCCGGCGCCCGGCGGCUCGAGCCCGGGUAAGUGUCAAUAGUCUGCAUGCCGCCGGGCGCCAUGCCUGCAGGUCGACUCUAGAAAACAUG”, the binding signal is 3.71 log2 enrichment (interaction score) with PUM1 PUF domain R5-RYI, 2.77 log2 enrichment (interaction score) in the test with PUM1 PUF domain R5-GRK and 5.24 log2 enrichment (interaction score) with PUM1 PUF domain R5-RGT.
On to “GGCUAGAACUAGUGGAUCCCCCGGCGCCCGGCGGCUCGAGCCCGGGUAAGUGUAAAUCGUCUGCAUGCCGCCGGGCGCCAUGCCUGCAGGUCGACUCUAGAAAACAUG”, for which the values for the binding signal in the test with PUM1 PUF domain R1-KTE and in the test with PUM1 PUF domain R1-SGE were 4.3 log2 enrichment (interaction score) and 1.55 log2 enrichment (interaction score), respectively.
“GGCUAGAACUAGUGGAUCCCCCGGCGCCCGGCGGCUCGAGCCCGGGUAAGUGUAAAUUGUCUGCAUGCCGCCGGGCGCCAUGCCUGCAGGUCGACUCUAGAAAACAUG”: the binding signal in the test with PUM1 PUF domain R1-SGE is 3.87 log2 enrichment (interaction score).
As to “GGCUAGAACUAGUGGAUCCCCCGGCGCCCGGCGGCUCGAGCCCGGGUAAGCGUAAAUAGUCUGCAUGCCGCCGGGCGCCAUGCCUGCAGGUCGACUCUAGAAAACAUG”, the figures for the binding signal with PUM1 PUF domain R8-RYF, with PUM1 PUF domain R8-RFE and in the test with PUM1 PUF domain R8-NWE were 4.88 log2 enrichment (interaction score), 3.87 log2 enrichment (interaction score) and 1.64 log2 enrichment (interaction score), respectively.
For “GGCUAGAACUAGUGGAUCCCCCGGCGCCCGGCGGCUCGAGCCCGGGUAAGUGUAAAUAGUCUGCAUGCCGCCGGGCGCCAUGCCUGCAGGUCGACUCUAGAAAACAUG”, the binding signal was 4.05 log2 enrichment (interaction score) in the test with PUM1 PUF domain R4-KGY; 3.37 log2 enrichment (interaction score) in the test with PUM1 PUF domain R5-GRK; 3.8 log2 enrichment (interaction score) with PUM1 PUF domain R4-WGA; 2.4 log2 enrichment (interaction score) with PUM1 PUF domain R8-RFE; 2.9 log2 enrichment (interaction score) with PUM1 PUF domain R8-NWE; 4.25 log2 enrichment (interaction score) in the test with PUM1 PUF domain R4-VRT. Also, the binding signal with PUM1 PUF domain R3-VRV is 3.29 log2 enrichment (interaction score).
In the case of “GGCUAGAACUAGUGGAUCCCCCGGCGCCCGGCGGCUCGAGCCCGGGUAAGUCUAAAUAGUCUGCAUGCCGCCGGGCGCCAUGCCUGCAGGUCGACUCUAGAAAACAUG”, the binding signal in the test with PUM1 PUF domain R7-RSL is 2.11 log2 enrichment (interaction score).
As for “GGCUAGAACUAGUGGAUCCCCCGGCGCCCGGCGGCUCGAGCCCGGGUAAGUGUAAUUAGUCUGCAUGCCGCCGGGCGCCAUGCCUGCAGGUCGACUCUAGAAAACAUG”, the binding signal with PUM1 PUF domain R3-YYA is 3.25 log2 enrichment (interaction score); with PUM1 PUF domain R3-RAQ, 3.8 log2 enrichment (interaction score); in the test with PUM1 PUF domain R3-WAR, 2.65 log2 enrichment (interaction score); in the test with PUM1 PUF domain R3-LSN, 2.89 log2 enrichment (interaction score).
Take “GGCUAGAACUAGUGGAUCCCCCGGCGCCCGGCGGCUCGAGCCCGGGUAAGUGUACAUAGUCUGCAUGCCGCCGGGCGCCAUGCCUGCAGGUCGACUCUAGAAAACAUG”: the binding signal in the test with PUM1 PUF domain R4-SQR was 3.07 log2 enrichment (interaction score); with PUM1 PUF domain R4-WGA it was 3.39 log2 enrichment (interaction score).
As to “GGCUAGAACUAGUGGAUCCCCCGGCGCCCGGCGGCUCGAGCCCGGGUAAGUGUAAGUAGUCUGCAUGCCGCCGGGCGCCAUGCCUGCAGGUCGACUCUAGAAAACAUG”, the binding signal is 2.85 log2 enrichment (interaction score) in the test with PUM1 PUF domain R3-WAR, 3.96 log2 enrichment (interaction score) with PUM1 PUF domain R3-YCD and 4.28 log2 enrichment (interaction score) with PUM1 PUF domain R3-LSN.
